Reference: PubChem BioAssay (NCI)
Compounds without any hit were thinned out: in the full panel of roughly 83,000, 20% have a hit.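 For each line, cells grew in 96-well plates with the test compound present at a single concentration for 48 hours.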 A number with no mark means an inactive call. Calls of active or inactive are those of the source. How the source made its calls: active means growth percent below 10; inactive means the rest.

Key:
Experiment in all cases: NCI-60 one-dose screen, 48 h (100 = growth as untreated, 0 = no growth, -100 = all killed)
Details in all cases: 10 µM unless noted
NCI-H23 lung = test system: NCI-H23 lung
NCI-H226 lung = test system: NCI-H226 lung
NCI-H322M lung = test system: NCI-H322M lung
HOP-62 NSCLC = test system: HOP-62 NSCLC
NCI-H460 lung = test system: NCI-H460 lung
HOP-92 NSCLC = test system: HOP-92 NSCLC
NCI-H522 lung = test system: NCI-H522 lung
A549/ATCC NSCLC = test system: A549/ATCC NSCLC
786-0 renal = test system: 786-0 renal
COLO 205 colon = test system: COLO 205 colon
DU-145 prostate = test system: DU-145 prostate
K-562 leukemia = test system: K-562 leukemia
MALME-3M melanoma = test system: MALME-3M melanoma
MDA-MB-231 breast = test system: MDA-MB-231 breast
RXF 393 renal = test system: RXF 393 renal
SF-268 CNS = test system: SF-268 CNS
SF-295 CNS = test system: SF-295 CNS
UACC-257 melanoma = test system: UACC-257 melanoma
M14 melanoma = test system: M14 melanoma

SMILES | growth (NCI-H23 lung) | growth (NCI-H226 lung) | growth (NCI-H322M lung) | growth (HOP-62 NSCLC) | growth (NCI-H460 lung) | growth (HOP-92 NSCLC) | growth (NCI-H522 lung) | growth (A549/ATCC NSCLC) | growth (786-0 renal) | growth (COLO 205 colon) | growth (DU-145 prostate) | growth (K-562 leukemia) | growth (MALME-3M melanoma) | growth (MDA-MB-231 breast) | growth (RXF 393 renal) | growth (SF-268 CNS) | growth (SF-295 CNS) | growth (UACC-257 melanoma) | growth (M14 melanoma)
CC/C=C\C[C@H](F)C/C=C1/C(=O)C=C[C@@H]1C/C=C\CCCC(=O)O | 62.7% | 104% | 93.6% | 111% | 50.6% | 109% | 31% | 68.3% | 82.4% | 48.5% | 66.3% | 10.3% | 59.2% | 73% | 75% | 82.3% | 96.2% | 49.7% | 32.1%
CC(C)Oc1nc2c(c(=O)n(C)c(=O)n2C)n1C | 96% | 97.1% | 94.4% | 92.5% | 105% | 102% | 80.9% | 84.7% | 104% | 102% | 105% | 95% | 107% | 103% | 116% | 100% | 101% | 88% | 107%
CC1=C(NCCN2CCCC2)C(=O)c2c(OCc3ccc(C(F)(F)F)cc3)cccc2C1=O | 90.2% | 91.3% | 91% | 86.9% | 68.9% | 32.5% | 100% | 85% | 67% | 82.4% | 92.1% | -14.8% (active) | 104% | 81.4% | 88.5% | 77.1% | 76.7% | 65.1% | -82.2% (active)
NC(N)=Nc1ccc(S(=O)(=O)O)cc1 | 102% | 105% | 114% | 106% | 109% | 84.3% | 79.3% | 106% | 98.3% | 109% | 131% | 92.2% | 103% | 93.6% | 136% | 110% | 117% | 99.1% | 110%
COc1ccc(-c2cc(/C=C3\C(=O)Nc4ccc(Cl)cc43)[nH]n2)cc1 | 63.1% | 75.7% | 77.3% | 55.5% | 37% | 80.7% | 9.37% (active) | 35.7% | 82.3% | 37% | 72.6% | 24% | 33.4% | 73.9% | 51% | 66.3% | 47% | 51.7% | 44.7%
COc1ccc(-c2csc(NC(=O)CN3CCN(c4cc5c(cc4F)c(=O)c(C(=O)O)cn5C4CC4)CC3)n2)cc1 | 9.73% (active) | 16% | 17.1% | 15.4% | 3.8% (active) | -17.2% (active) | -9.19% (active) | 9.1% (active) | 24.4% | 12.6% | 30.2% | 19% | 15.4% | 11.9% | 18.7% | 29.2% | -4.67% (active) | -13.4% (active) | 20.3%
CNCc1cccc2c1OCCOCCOCCN(C)S(=O)(=O)c1ccc(cc1)-c1cnc(N)c(n1)C(=O)N2 | 52.6% | 45.6% | 25.5% | 79.8% | 10.5% | 127% | 9.56% (active) | 60.5% | 9.16% (active) | 29.8% | 47.4% | 1.1% (active) | 9.53% (active) | 69.1% | -54.8% (active) | 69.4% | 87.6% | 63.4% | 37.3%
COc1cc(C2CC(=O)Nc3c2cnn3Cc2ccco2)cc2c1OCCO2 (configuration not stated) | 96.6% | 92.4% | 82.5% | 88.3% | 76.6% | 109% | 44.4% | 80.6% | 98% | 81.2% | 104% | 29.6% | 102% | 101% | 62.4% | 82.5% | 62% | 82.2% | 70.5%
